Measured values taken from PubChem BioAssay AID1159580 (chemical genetic matrix, 2015).
Among all 5,500 compounds or so, about 2,000 (36%) were called active. Another 18% or so got no clear call; they are omitted. Cut-off read from the data, not from the text of the source: active = normalized growth mostly below about 0.91 (no sharp cut-off); inconclusive = no clear call, values can overlap the other calls; inactive = mostly above about 0.92. The list shows a part of the results.

Assay: chemical genetic growth profiling, strain panel (AID 1159580);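 note: tested at 20 µM; growth read once vehicle control cultures reached saturation at 30 °C; 1 = growth at the plate median or of vehicle wells; lower values mean less growth of the strain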
Details: S. cerevisiae deletion strains, growth OD

Measured: normalized growth

O=C(O)c1ccccc1-c1c2cc(I)c(=O)c(I)c-2oc2c(I)c(O)c(I)cc12
inactive: locus YHR030C, strain SLT2, stronger effect = lower value 0.991 | locus YHR079C, strain IRE1, stronger effect = lower value 1 | locus YJL095W, strain BCK1, stronger effect = lower value 0.992 | locus YJR066W, strain TOR1, stronger effect = lower value 0.903 | locus YLR113W, strain HOG1, stronger effect = lower value 0.942 | locus YNL183C, strain NPR1, stronger effect = lower value 0.93 | locus YOR231W, strain MKK1, stronger effect = lower value 1.02 | locus YPL256C, strain CLN2, stronger effect = lower value 1.01
